Experimental data published in PubChem BioAssay (NCI).
The panel holds about 79,000 compounds, 15% with a hit somewhere; the sample as a whole holds those more often. The source made the active and inactive calls. Rule as the data show it: active = growth inhibition above about 70%; inactive = the rest.

Key:
[1] = NCI Yeast Anticancer Drug Screen. Data for the rad52 strain (AID 147);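 also: 0% = growth of vehicle-treated control cultures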; details: S. cerevisiae rad52 mutant growth inhibition, stronger effect = higher value
Method in brief: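 Vehicle-treated cultures served as the reference for growth inhibition of compound-exposed yeast bearing a DNA repair mutation.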

[2] = NCI Yeast Anticancer Drug Screen. Data for the wt1 strain (AID 149);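 also: 0% = growth of vehicle-treated wt1 cultures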; details: S. cerevisiae wt1 strain (SPY 50644) growth inhibition, stronger effect = higher value
Method in brief: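 Growth inhibition read against vehicle controls after compound exposure of the wt1 yeast strain.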

[3] = NCI Yeast Anticancer Drug Screen. Data for the rad50EPP+ strain (AID 151);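 also: 0% = growth of vehicle-treated control cultures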; details: S. cerevisiae rad50 mutant strain, stronger effect = higher value
Method in brief: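 In this screen, rad50EPP+ yeast were exposed to compounds. Growth inhibition was scored against vehicle-treated controls.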

[4] = NCI Yeast Anticancer Drug Screen. Data for the rad50 strain (AID 155);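 also: 0% = growth of vehicle-only cultures of the same strain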; details: S. cerevisiae rad50 strain growth inhibition, stronger effect = higher value
Method in brief: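 Readout: growth inhibition relative to vehicle-treated cultures. Compound exposure was carried out in a genetically defined yeast strain deficient in DNA damage repair.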

[5] = NCI Yeast Anticancer Drug Screen. Data for the mec2-1 strain (AID 157); details: S. cerevisiae mec2-1 strain, stronger effect = higher value
Method in brief: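 Vehicle-treated cultures served as reference for growth inhibition of compound-exposed mec2-1 yeast.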

[6] = NCI Yeast Anticancer Drug Screen. Data for the rad14 strain (AID 159);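 also: 0% = growth of vehicle-treated control cultures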; details: S. cerevisiae rad14 strain growth inhibition, stronger effect = higher value
Method in brief: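 Growth inhibition vs vehicle controls; genetically altered yeast strain (DNA damage repair defect) treated with test compounds.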

[7] = NCI Yeast Anticancer Drug Screen. Data for the sgs1 mgt1 strain (AID 161);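 also: 0% = growth of cultures given vehicle only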; details: S. cerevisiae sgs1 mgt1 strain, stronger effect = higher value
Method in brief: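 Genetically altered yeast, compound exposure, growth inhibition relative to vehicle.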

[8] = NCI Yeast Anticancer Drug Screen. Data for the CLN2oe strain (AID 163);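 also: 0% = growth of vehicle-only control cultures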; details: S. cerevisiae CLN2oe strain, stronger effect = higher value
Method in brief: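 Inhibition relative to vehicle-treated yeast is reported. Cells: strain with genetic alteration in cell-cycle control, grown with compound.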

[9] = NCI Yeast Anticancer Drug Screen. Data for the cln2 rad14 strain (AID 165);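 also: 0% = growth equal to vehicle treated cultures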; details: S. cerevisiae cln2 rad14 strain, stronger effect = higher value
Method in brief: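 Each compound was tested on cln2 rad14 yeast. Inhibition of growth was calculated against vehicle-exposed controls.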

[10] = NCI Yeast Anticancer Drug Screen. Data for the bub3 strain (AID 167); details: S. cerevisiae bub3 mutant strain, stronger effect = higher value
Method in brief: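 Readout: yeast growth inhibition, expressed relative to vehicle-only wells. The test organism is a mutant strain from a panel with lesions in DNA repair or checkpoint genes.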

[11] = NCI Yeast Anticancer Drug Screen. Data for the wt2 strain (AID 169);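 also: 0% = growth of vehicle-treated yeast cultures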; details: S. cerevisiae wt2 strain growth inhibition, stronger effect = higher value
Method in brief: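 Inhibition of yeast growth was determined after compound treatment, normalised to controls receiving only vehicle.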

[12] = NCI Yeast Anticancer Drug Screen. Data for the mlh1 strain (AID 171);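 also: 0% = growth of vehicle-treated control cultures of the same strain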; details: S. cerevisiae mlh1 strain growth inhibition, stronger effect = higher value
Method in brief: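 Vehicle-normalised growth inhibition of a repair- or checkpoint-altered yeast strain following compound treatment.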

[13] = NCI Yeast Anticancer Drug Screen. Data for the rad18 strain (AID 177); details: S. cerevisiae rad18 mutant growth inhibition, stronger effect = higher value
Method in brief: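 Test articles were incubated with altered yeast defective in DNA damage repair. Results are given as inhibition of growth versus vehicle.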

[14] = at 5.0 µM (retest, dose inferred, filed as 0.5)
[15] = at 50.0 µM (retest, dose inferred, filed as 5.0)

Measured: growth inhibition

C=CCC1=C(C)C(OC(=O)/C=C/c2ccccc2)CC1=O (stereo not given)
active: [10]; [15] 79%
inactive: [1]; at 1.2 µM -4% | [1]; at 3.7 µM 0% | [1]; at 11.0 µM 2% | [1]; at 33.0 µM 5% | [1]; at 100.0 µM 39% | [2]; at 1.2 µM -2% | [2]; at 3.7 µM -5% | [2]; at 11.0 µM -5% | [2]; at 33.0 µM -2% | [2]; at 100.0 µM -3% | [3]; at 1.2 µM -1% | [3]; at 3.7 µM 0% | [3]; at 11.0 µM 6% | [3]; at 33.0 µM 7% | [3]; at 100.0 µM 15% | [4]; at 1.2 µM 2% | [4]; at 3.7 µM 1% | [4]; [14] 10% | [4]; at 11.0 µM 2% | [4]; at 33.0 µM 8% | [4]; [15] 19% | [4]; at 50.0 µM 2.25% | [4]; at 100.0 µM 39% | [5]; at 1.2 µM -4% | [5]; at 3.7 µM -4% | [5]; [14] -11% | [5]; at 11.0 µM -4% | [5]; at 33.0 µM 0% | [5]; [15] -18% | [5]; at 50.0 µM 5.6% | [5]; at 100.0 µM 7% | [6]; at 1.2 µM 1% | [6]; at 3.7 µM 2% | [6]; at 11.0 µM 4% | [6]; at 33.0 µM 5% | [6]; at 100.0 µM 18% | [7]; [14] 23% | [7]; [15] 39% | [7]; at 50.0 µM 19.4% | [8]; at 1.2 µM 2% | [8]; at 3.7 µM 2% | [8]; at 11.0 µM 5% | [8]; at 33.0 µM 15% | [8]; at 100.0 µM 28% | [9]; [14] 17% | [9]; [15] 36% | [9]; at 50.0 µM 33.5% | [10]; at 1.2 µM 7% | [10]; at 3.7 µM 20% | [10]; [14] 25% | [10]; at 11.0 µM 33% | [10]; at 33.0 µM 36% | [10]; at 50.0 µM 40.6% | [10]; at 100.0 µM 47% | [11]; at 1.2 µM -10% | [11]; at 3.7 µM -11% | [11]; at 11.0 µM -8% | [11]; at 33.0 µM -5% | [11]; at 100.0 µM 12% | [12]; at 1.2 µM -3% | [12]; at 3.7 µM -2% | [12]; at 11.0 µM -2% | [12]; at 33.0 µM 3% | [12]; at 100.0 µM 42% | [13]; at 1.2 µM -5% | [13]; at 3.7 µM 0% | [13]; at 11.0 µM -1% | [13]; at 33.0 µM 5% | [13]; at 100.0 µM 31%
